Measured values reported in PubChem BioAssay (EPA / NIEHS).
Calls of active or inactive are those of the source. How the source made its calls: active means hit-call score of the fitted dose curve at least 0.9, where 1 is the maximum; inactive means score below 0.9.

Columns and labels:
[1] = ATG_ISRE_CIS: Attagene CIS-FACTORIAL HepG2 Assay for human Interferon Regulatory Factor 1 (IRF1) binding to an Interferon-Stimulated Response Element (ISRE) (AID 2282948); conditions: HepG2 ISRE cis-reporter (Attagene), mRNA transcription readout; actives raise or lower the signal
Procedure, shortened: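 HepG2 cells transiently transfected with multiplexed cis-promoter reporter units; after 24 h compound exposure, reporter mRNA quantified by RT-PCR, FAM labelling, HpaI digestion and capillary electrophoresis. Bidirectional fit versus DMSO baseline.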

[2] = ATG_M_32_CIS: Attagene CIS-FACTORIAL HepG2 Assay for M32 Transcription Factor (Internal Marker) (AID 2282949); conditions: HepG2 Attagene cis-factorial M32 reporter, mRNA; actives raise or lower the signal;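 further: background control marker of the multiplexed CIS panel rather than a real target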
Procedure, shortened: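 Following 24 h chemical exposure of HepG2 cells transiently expressing cis-promoter reporter constructs, reporter transcript levels were determined by RT-PCR with fluorescent labelling and capillary electrophoresis, then fitted bidirectionally against DMSO.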

[3] = ATG_M_06_CIS: Attagene CIS-FACTORIAL HepG2 Assay for M06 Transcription Factor (Internal Marker) (AID 2282950); conditions: HepG2 Attagene CIS-FACTORIAL M06 internal marker reporter; actives raise or lower the signal
Procedure, shortened: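 Fluorescence-labelled RT-PCR products from cis-promoter reporter units, cut with HpaI and resolved by capillary electrophoresis, give the signal. Cells are human HepG2, dosed for 24 h. Serves as background control, fitted relative to DMSO.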

[4] = target: Hypoxia-inducible factor 1-alpha (Homo sapiens) (UniProt Q16665); assay: ATG_HIF1a_CIS: Attagene CIS-FACTORIAL HepG2 Assay for human Hypoxia Inducible Factor 1 (HIF1A) (AID 2282951); conditions: HepG2 Attagene cis-factorial HIF1a reporter transcription; actives raise or lower the signal
Hypoxia-inducible factor 1-alpha (Homo sapiens), sequence (Q16665 whole entry, looked up): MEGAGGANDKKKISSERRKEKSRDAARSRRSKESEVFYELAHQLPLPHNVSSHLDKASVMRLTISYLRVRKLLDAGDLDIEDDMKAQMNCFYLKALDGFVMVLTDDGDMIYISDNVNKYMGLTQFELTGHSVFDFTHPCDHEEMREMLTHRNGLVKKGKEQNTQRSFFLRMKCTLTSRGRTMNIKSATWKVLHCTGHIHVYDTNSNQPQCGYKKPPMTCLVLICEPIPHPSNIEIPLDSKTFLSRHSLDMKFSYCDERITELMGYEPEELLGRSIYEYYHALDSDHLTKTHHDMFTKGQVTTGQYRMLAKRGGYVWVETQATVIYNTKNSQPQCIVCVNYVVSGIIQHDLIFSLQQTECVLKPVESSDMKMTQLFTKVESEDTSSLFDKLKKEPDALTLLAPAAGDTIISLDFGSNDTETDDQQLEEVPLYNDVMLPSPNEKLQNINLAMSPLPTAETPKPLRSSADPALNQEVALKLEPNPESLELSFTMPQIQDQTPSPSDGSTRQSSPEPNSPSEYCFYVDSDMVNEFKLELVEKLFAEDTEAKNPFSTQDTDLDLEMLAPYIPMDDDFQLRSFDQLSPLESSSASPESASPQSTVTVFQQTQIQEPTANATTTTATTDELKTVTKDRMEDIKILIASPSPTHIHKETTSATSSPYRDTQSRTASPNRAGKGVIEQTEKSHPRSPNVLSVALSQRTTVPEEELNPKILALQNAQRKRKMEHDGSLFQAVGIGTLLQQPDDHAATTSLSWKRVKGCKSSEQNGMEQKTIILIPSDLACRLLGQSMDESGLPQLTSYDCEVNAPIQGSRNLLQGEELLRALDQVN
Procedure, shortened: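 HepG2, transient cis-reporter library, 24 h dosing. RNA → RT (oligo dT) → PCR → 6-FAM primer extension → HpaI → CE. Bidirectional curve fit vs DMSO.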

[5] = target: Hepatocyte nuclear factor 6 (Homo sapiens) (UniProt Q9UBC0); assay: ATG_HNF6_CIS: Attagene CIS-FACTORIAL HepG2 Assay for human Hepatocyte Nuclear Factor 6 (HNF6) (AID 2282952); conditions: HepG2 Attagene cis-factorial HNF6 reporter transcription; actives raise or lower the signal
Hepatocyte nuclear factor 6 (Homo sapiens), sequence (Q9UBC0 whole entry, looked up): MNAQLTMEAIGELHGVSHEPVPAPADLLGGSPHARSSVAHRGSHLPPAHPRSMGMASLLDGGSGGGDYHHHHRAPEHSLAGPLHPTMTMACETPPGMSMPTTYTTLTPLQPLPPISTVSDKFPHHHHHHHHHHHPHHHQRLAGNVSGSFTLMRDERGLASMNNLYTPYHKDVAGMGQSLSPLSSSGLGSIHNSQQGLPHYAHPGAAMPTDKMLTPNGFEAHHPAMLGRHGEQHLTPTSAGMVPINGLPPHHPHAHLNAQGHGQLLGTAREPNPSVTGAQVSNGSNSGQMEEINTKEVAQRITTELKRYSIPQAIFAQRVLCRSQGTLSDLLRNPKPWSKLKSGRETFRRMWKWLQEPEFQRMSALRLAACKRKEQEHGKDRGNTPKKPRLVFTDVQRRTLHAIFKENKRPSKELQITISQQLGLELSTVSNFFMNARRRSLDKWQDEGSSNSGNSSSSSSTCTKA
Procedure, shortened: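 HepG2, transient MRTU transfection (cis promoters); 24 h chemical exposure; total RNA → oligo(dT) RT → PCR → 6-FAM labelling → HpaI cut → CE; bidirectional fit vs DMSO.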

[6] = target: Heat shock factor protein 1 (Homo sapiens) (UniProt Q00613); assay: ATG_HSE_CIS: Attagene CIS-FACTORIAL HepG2 Assay for human Heat Shock Transcription Factor 1 (HSE) (AID 2282953); conditions: HepG2 HSE cis-reporter, Attagene RNA transcription; actives raise or lower the signal
Heat shock factor protein 1 (Homo sapiens), sequence (Q00613 whole entry, looked up): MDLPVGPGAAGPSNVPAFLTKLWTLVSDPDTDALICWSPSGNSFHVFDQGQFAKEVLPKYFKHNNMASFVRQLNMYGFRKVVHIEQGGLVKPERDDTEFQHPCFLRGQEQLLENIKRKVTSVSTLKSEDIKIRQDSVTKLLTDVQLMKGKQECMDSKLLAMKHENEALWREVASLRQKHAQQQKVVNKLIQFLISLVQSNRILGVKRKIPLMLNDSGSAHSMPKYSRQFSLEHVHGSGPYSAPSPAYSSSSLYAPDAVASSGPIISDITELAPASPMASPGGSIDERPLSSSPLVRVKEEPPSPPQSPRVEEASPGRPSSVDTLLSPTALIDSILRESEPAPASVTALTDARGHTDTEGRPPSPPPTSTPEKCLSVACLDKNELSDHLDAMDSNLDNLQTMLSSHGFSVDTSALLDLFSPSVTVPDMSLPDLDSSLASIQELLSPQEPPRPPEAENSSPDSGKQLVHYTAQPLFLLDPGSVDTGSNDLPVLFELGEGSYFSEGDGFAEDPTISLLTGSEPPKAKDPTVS
Procedure, shortened: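 After a 24 h incubation with test chemical, transfected HepG2 cells were harvested for RNA; reporter transcripts were measured by RT-PCR and capillary electrophoresis. Values reflect gain or loss of signal relative to DMSO.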

[7] = ATG_MRE_CIS: Attagene CIS-FACTORIAL HepG2 Assay for human Metal Responsive Element (MRE) (AID 2282954); conditions: HepG2 MRE cis-reporter transcription, Attagene multiplex; actives raise or lower the signal
Procedure, shortened: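 HepG2 cells transiently transfected with multiple cis-element reporter units measure endogenous MTF1-driven transcription. After 24 h compound exposure, reporter mRNA is quantified by RT-PCR with 6-FAM labelling, HpaI digestion and capillary electrophoresis; bidirectional fits versus DMSO.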

[8] = target: Paired box protein Pax-6 (Homo sapiens) (UniProt P26367); assay: ATG_Pax6_CIS: Attagene CIS-FACTORIAL HepG2 Assay for human Paired Box 6 (PAX6) (AID 2282956); conditions: HepG2 CIS-FACTORIAL PAX6 reporter transcription, RNA readout; actives raise or lower the signal
Paired box protein Pax-6 (Homo sapiens), sequence (P26367 whole entry, looked up): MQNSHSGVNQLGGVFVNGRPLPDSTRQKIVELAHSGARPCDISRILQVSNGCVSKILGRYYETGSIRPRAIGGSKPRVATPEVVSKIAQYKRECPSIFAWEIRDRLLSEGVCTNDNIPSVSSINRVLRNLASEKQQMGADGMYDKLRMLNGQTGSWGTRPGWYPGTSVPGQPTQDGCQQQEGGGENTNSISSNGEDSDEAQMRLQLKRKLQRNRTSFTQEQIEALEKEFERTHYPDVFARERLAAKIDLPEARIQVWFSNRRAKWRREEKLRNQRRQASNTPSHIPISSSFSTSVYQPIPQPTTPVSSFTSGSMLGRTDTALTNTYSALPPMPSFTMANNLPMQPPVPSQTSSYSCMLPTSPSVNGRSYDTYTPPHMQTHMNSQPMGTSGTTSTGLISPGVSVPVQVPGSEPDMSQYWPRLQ
Procedure, shortened: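 HepG2 cells transiently transfected with multiplexed cis-promoter reporter units (endogenous TF activity) were dosed for 24 h. Reporter mRNA was quantified by RT-PCR, 6-FAM labeling, HpaI digestion and capillary electrophoresis; bidirectional fitting versus DMSO baseline.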

[9] = ATG_PXRE_CIS: Attagene CIS-FACTORIAL HepG2 Assay for human Pregnane X Receptor Element (PXRE) (AID 2282957); conditions: HepG2 Attagene CIS-FACTORIAL PXRE reporter, mRNA; actives raise or lower the signal
Procedure, shortened: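 Transfect HepG2 with MRTUs (cis promoter elements); dose chemical, incubate 24 h; isolate RNA, RT with oligo(dT), PCR, 6-FAM label, HpaI cut, CE. Gain/loss fit vs DMSO.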

[10] = ATG_PPRE_CIS: Attagene CIS-FACTORIAL HepG2 Assay for human Peroxisome Proliferator-activated Response Element (PPRE) (AID 2282958); conditions: HepG2 PPRE cis-element reporter, Attagene transcription factor profiling; actives raise or lower the signal
Procedure, shortened: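 Transcript-level reporter induction in transfected HepG2 cells after 24 h chemical exposure, quantified by fluorescence from RT-PCR products separated by capillary electrophoresis.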

[11] = ATG_RORE_CIS: Attagene CIS-FACTORIAL HepG2 Assay for human RAR-related Orphan Receptor Element (RORE) (AID 2282959); conditions: HepG2 Attagene cis-factorial RORE reporter, mRNA; actives raise or lower the signal
Procedure, shortened: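 Multiplexed reporter assay measuring mRNA induction from a cis promoter element in transiently transfected HepG2 cells after 24 h treatment. Detection via RT-PCR and capillary electrophoresis fluorescence; DMSO serves as baseline.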

[12] = ATG_Sox_CIS: Attagene CIS-FACTORIAL HepG2 Assay for human SRY-box transcription factor (SOX) (AID 2282960); conditions: HepG2 Attagene cis-factorial SOX reporter, mRNA; actives raise or lower the signal
Procedure, shortened: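 Cells were transfected with reporter constructs under cis-regulatory promoters, then exposed to chemicals for 24 h. Reporter transcripts were quantified by fluorescence after RT-PCR and capillary electrophoresis; activity was fitted in both directions against DMSO.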

[13] = ATG_SREBP_CIS: Attagene CIS-FACTORIAL HepG2 Assay for human Sterol Regulatory Element Binding (SREBP) (AID 2282962); conditions: HepG2 Attagene cis-factorial SREBP reporter, mRNA; actives raise or lower the signal
Procedure, shortened: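 HepG2 cells transiently transfected with multiplexed cis-element reporter units report endogenous transcription factor activity. After 24 h of chemical exposure, reporter mRNA was quantified by RT-PCR, 6-FAM labelling, HpaI digestion and capillary electrophoresis; bidirectional fits used DMSO as baseline.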

[14] = target: Signal transducer and activator of transcription 3 (Homo sapiens) (UniProt P40763); assay: ATG_STAT3_CIS: Attagene CIS-FACTORIAL HepG2 Assay for human Signal Transducer and Activator of Transcription 3 (STAT3) (AID 2282963); conditions: HepG2, Attagene cis-factorial STAT3 reporter transcription; actives raise or lower the signal
Signal transducer and activator of transcription 3 (Homo sapiens), sequence (P40763 whole entry, looked up): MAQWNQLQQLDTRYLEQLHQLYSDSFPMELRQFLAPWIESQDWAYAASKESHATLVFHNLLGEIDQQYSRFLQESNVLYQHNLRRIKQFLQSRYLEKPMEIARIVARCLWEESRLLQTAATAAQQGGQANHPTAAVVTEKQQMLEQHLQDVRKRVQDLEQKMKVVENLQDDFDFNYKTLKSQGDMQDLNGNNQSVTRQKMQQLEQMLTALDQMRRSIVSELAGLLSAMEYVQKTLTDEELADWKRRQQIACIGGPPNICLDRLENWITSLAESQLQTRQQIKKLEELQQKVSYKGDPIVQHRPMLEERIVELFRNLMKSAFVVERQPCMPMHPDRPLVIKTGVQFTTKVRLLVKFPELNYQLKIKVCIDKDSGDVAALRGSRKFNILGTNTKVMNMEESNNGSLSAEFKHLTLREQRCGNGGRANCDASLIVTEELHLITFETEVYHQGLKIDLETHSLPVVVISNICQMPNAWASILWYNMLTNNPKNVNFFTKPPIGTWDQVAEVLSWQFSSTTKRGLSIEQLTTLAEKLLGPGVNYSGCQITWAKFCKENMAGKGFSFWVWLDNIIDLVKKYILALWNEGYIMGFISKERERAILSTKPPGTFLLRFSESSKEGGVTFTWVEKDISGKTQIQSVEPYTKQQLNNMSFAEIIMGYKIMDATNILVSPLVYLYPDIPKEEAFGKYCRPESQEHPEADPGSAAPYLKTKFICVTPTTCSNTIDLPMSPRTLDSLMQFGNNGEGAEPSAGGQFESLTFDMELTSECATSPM
Procedure, shortened: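 HepG2 cells transiently transfected with cis-element-driven multiple reporter transcription units; after 24 h chemical exposure, reporter mRNA measured by RT-PCR, 6-FAM primer-extension labelling, HpaI digestion and capillary electrophoresis. Bidirectional fitting versus DMSO baseline.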

[15] = ATG_TA_CIS: Attagene CIS-FACTORIAL HepG2 Assay for human TA Basal Promoter (AID 2282964); conditions: HepG2 Attagene CIS-factorial TA basal promoter reporter; actives raise or lower the signal
Procedure, shortened: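 Multiplexed mRNA reporter assay, HepG2, 24 h. Reporter cDNA amplified, 6-FAM primer-extended, HpaI-cut, CE-sized; DMSO = negative control and baseline.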

[16] = ATG_TCF_b_cat_CIS: Attagene CIS-FACTORIAL HepG2 Assay for human T-Cell-Factor with beta-catenin (TCF/b-cat) (AID 2282965); conditions: HepG2 TCF/beta-catenin cis-reporter transcription, actives raise or lower the signal
Procedure, shortened: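 Using capillary electrophoresis as the read-out, labelled reporter cDNA fragments from transiently transfected HepG2 were sized and quantified. Exposure lasted 24 hours; activity in either direction was referenced to DMSO.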

[17] = ATG_TAL_CIS: Attagene CIS-FACTORIAL HepG2 Assay for human TAL Basal Promoter (AID 2282966); conditions: HepG2 Attagene cis-factorial TAL promoter reporter; actives raise or lower the signal;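 further: background control endpoint measuring basal TAL promoter reporter mRNA not a specific factor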
Procedure, shortened: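 Fluorescence of labelled reporter cDNA fragments, resolved by capillary electrophoresis, gave the readout. Human HepG2 liver cells carried transiently transfected cis-element reporter units and were treated for 24 hours; activity was fitted bidirectionally against DMSO.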

[18] = target: Transcription factor Sp1 (Homo sapiens) (UniProt P08047); assay: ATG_Sp1_CIS: Attagene CIS-FACTORIAL HepG2 Assay for human Specificity Protein 1 (Sp1) (AID 2282961); conditions: HepG2 Sp1 cis-reporter transcription, actives raise or lower the signal
Transcription factor Sp1 (Homo sapiens), sequence (P08047 whole entry, looked up): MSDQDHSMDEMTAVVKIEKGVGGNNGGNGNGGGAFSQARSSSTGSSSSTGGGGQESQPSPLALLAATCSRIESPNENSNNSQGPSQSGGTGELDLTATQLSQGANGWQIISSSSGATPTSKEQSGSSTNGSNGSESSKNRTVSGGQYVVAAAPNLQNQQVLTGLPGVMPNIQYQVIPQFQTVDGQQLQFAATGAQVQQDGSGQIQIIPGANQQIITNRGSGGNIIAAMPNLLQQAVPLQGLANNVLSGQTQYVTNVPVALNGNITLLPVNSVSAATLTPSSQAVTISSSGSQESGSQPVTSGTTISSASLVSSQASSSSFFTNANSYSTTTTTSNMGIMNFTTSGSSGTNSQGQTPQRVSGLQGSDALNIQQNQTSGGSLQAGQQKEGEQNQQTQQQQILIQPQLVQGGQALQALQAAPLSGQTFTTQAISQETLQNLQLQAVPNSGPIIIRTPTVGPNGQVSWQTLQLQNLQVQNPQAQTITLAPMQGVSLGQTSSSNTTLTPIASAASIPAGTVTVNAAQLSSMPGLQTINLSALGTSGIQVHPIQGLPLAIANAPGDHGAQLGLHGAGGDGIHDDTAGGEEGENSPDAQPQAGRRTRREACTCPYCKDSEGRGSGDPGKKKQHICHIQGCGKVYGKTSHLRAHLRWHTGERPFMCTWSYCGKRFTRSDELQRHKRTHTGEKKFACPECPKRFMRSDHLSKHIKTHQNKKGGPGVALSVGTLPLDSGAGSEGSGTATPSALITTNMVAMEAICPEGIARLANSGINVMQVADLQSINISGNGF
Procedure, shortened: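 Measures mRNA induction of an Sp1-linked reporter in HepG2 cells 24 h post-dosing. Multiplexed reporters read by RT-PCR and capillary electrophoresis; DMSO serves as negative control and baseline.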

[19] = ATG_TGFb_CIS: Attagene CIS-FACTORIAL HepG2 Assay for human Transforming Growth Factor (TGF) (AID 2282967); conditions: HepG2 Attagene CIS TGFb reporter, mRNA transcription; actives raise or lower the signal
Procedure, shortened: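 Transcript-level reporter readout: HepG2 transfectants, 24 h exposure, RNA to cDNA, reporter-specific PCR, fluorescent primer extension, capillary sizing against ROX standards. Gain- or loss-of-signal relative to DMSO.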

[20] = ATG_PBREM_CIS: Attagene CIS-FACTORIAL HepG2 Assay for human Phenobarbital-responsive Enhancer Module (PBREM) (AID 2282955); conditions: HepG2 PBREM cis-reporter, Attagene multiplexed transcription; actives raise or lower the signal
Procedure, shortened: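 HepG2, transient MRTU transfection, 24 h dosing; RNA → oligo(dT) RT → PCR → 6-FAM extension → HpaI → CE. Bidirectional fit vs DMSO.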

Measured: AC50

CCCCCCCCCCCCCl
not listed: [18] | [19] | [20]
inactive: all other assays above

CCOC(=O)CC(=O)CCl
active: [1] 31.2 µM | [6] 146 µM | [7] 26 µM | [8] 27.4 µM | [12] 26.2 µM | [18] 23.9 µM | [13] 26.2 µM
not listed: [10] | [15] | [19] | [20]
inactive: all other assays above

CC1CC(=O)O1 (stereo not drawn)
active: [4] 88 µM
not listed: [10] | [19] | [20]
inactive: all other assays above

CCCCCCCCCCCCN(C)C
active: [9] 58.6 µM | [18] 53.2 µM | [13] 49 µM | [16] 48.4 µM | [17] 51.4 µM
not listed: [6] | [20]
inactive: all other assays above

CCCCN(CCCC)C(=S)S
active: [1] 126 µM | [4] 100 µM | [5] 100 µM | [7] 112 µM | [8] 100 µM | [9] 25.1 µM | [12] 50.1 µM | [13] 128 µM | [16] 166 µM
inactive: [2] | [3] | [11] | [18] | [14] | [15] | [17] | [19]

O=S(=O)(Oc1ccc(Cl)cc1)c1ccc(Cl)cc1
active: [7] 53.3 µM | [20] 10.8 µM | [9] 5.87 µM | [19] 63.8 µM
not listed: [6] | [8]
inactive: all other assays above
